HT1080-NT tox: kills 2HG-producing HT-1080-NT fibrosarcoma cells. 360,000 tested, 1.6% active. HT-1080-NT fibrosarcoma viability, CellTiter-Glo ATP luminescence, 48 h. Potency, µM (doses to about 46.1 µM), most hits filed as cytotoxic;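 also: NT is the 2HG producing partner of a matched IDH1 knockdown line; nearly all actives have a fitted effect of over 55% in size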
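HT-1080-NT fibrosarcoma cells (2HG-overproducing), 750 cells/well in RPMI with 5% FBS, dosed after 2 h and incubated 48 h at 37C. CellTiter-Glo luminescence normalized to DMSO and no-cell wells; concentration-response curves fitted and classed.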
DT40 TDP1 CPT: growth inhibition of DT40 Tdp1-/-;hTDP1 cells with camptothecin (screen for TDP1 inhibitors); chicken DT40 Tdp1-/-;hTDP1 cells + 20 nM CPT, ATP luminescence, 48 h; Potency, µM (titrated, usually from 46.2 µM), hits mostly inhibitors; 420,000 tested, 12% active; also: nearly all actives have a fitted effect of over 55% in size
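Cell growth measured by CellTiter-Glo luminescence after a minimum 48 h, 37 C compound exposure with 20 nM CPT in Tdp1-knockout DT40 cells stably expressing hTDP1, seeded 400/well; qHTS titration format.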
DT40 TDP1 no CPT: qHTS for Inhibitors of human tyrosyl-DNA phosphodiesterase 1 (TDP1): qHTS in cells in absence of CPT. DT40 Tdp1-/- hTDP1 cells, no CPT, ATP luminescence, 48 h. Potency, µM (doses to about 46.2 µM), usual class: inhibitors. 420,000 tested, 15% active. AID 686978, 2013; also: nearly all actives have a fitted effect of over 55% in size
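Camptothecin absent (DMSO only). Human TDP1-complemented DT40 knockout cells, 400 cells/well, 37 °C for minimum 48 hr; ATP measured via CellTiter-Glo, 30 min dark incubation, luminescence.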
IL-1B inflam inh: blocks inflammasome-driven IL-1 beta release; THP-1 LPS/ATP IL-1B secretion, AlphaLISA, 16 h; stronger effect = lower value; activity change, % at 57.5 µM; 360,000 tested, 4.7% active; AID 743279; in the data active = activity change below about -50%; inconclusive = mostly about -30% to -49%
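Secreted IL-1B measured by AlphaLISA bead assay after 16 h compound exposure of THP-1 cells; compounds (final up to 57.5 uM) added 1 h before LPS (250 ng/mL) and ATP (1.25 mM) stimulation; lower signal means less secretion.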
HT1080 IDH1KD tx: toxicity to HT-1080 IDH1 knockdown cells (counter line). Potency, µM (top dose mostly 46.1 µM), hits mostly cytotoxic. HT-1080 IDH1 knockdown viability, ATP luminescence, 48 h. 360,000 tested, 2% active
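Knockdown cells (IDH1KD HT-1080) received compounds 2 h after plating at 750 cells/well and were kept 48 h at 37 °C in 5% FBS RPMI. A CellTiter-Glo luminescence read gave % activity for curve fitting.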
Each line names hits and unclear results; the compound was inactive in the other large screens. This is a sample that favours compounds with a hit; in the whole collection about 19% have one here. Unless noted, calls follow the shape of the dose curve; as a rule, active = well fitted curve in the direction sought with a large enough effect; inconclusive = small, poorly fitted or top-dose-only effect, or another doubt; inactive = no such curve, though single readings can be large; an effect the other way counts as inactive or inconclusive.

COc1cccc(/C=N/NC(=O)c2ccc(-c3ccccc3)cc2)c1O	HT1080-NT tox inconclusive, DT40 TDP1 CPT 5.2µM, DT40 TDP1 no CPT 4.6µM, HT1080 IDH1KD tx inconclusive
COc1ccc(CCN2CC(C(=O)NC3CCOCC3)CCC2=O)cc1 (centres undefined)	none
CCCCc1cc(=O)oc2cc(OCC(=O)NC3CCN(Cc4ccccc4)CC3)ccc12	DT40 TDP1 CPT inconclusive, DT40 TDP1 no CPT inconclusive
O=C(CSc1ncn[nH]1)Nc1ccccc1Sc1ccc(Cl)cc1	DT40 TDP1 CPT inconclusive, DT40 TDP1 no CPT inconclusive, IL-1B inflam inh inconclusive
CCCCNC(=O)C1(C)CCN1Cc1ccc(C#N)cc1 (centres undefined)	HT1080 IDH1KD tx inconclusive
Cc1ccc(Cl)cc1NC(=O)C1CCN(S(=O)(=O)c2cccc3nonc23)CC1	none (no result: HT1080-NT tox, IL-1B inflam inh, HT1080 IDH1KD tx)
O=C(Nc1ccccc1N1CCN(C(=O)c2ccc(Cl)cc2)CC1)c1ccc(Br)cc1	DT40 TDP1 CPT inconclusive
CCC(C)C(CO)NCCCn1cnc2c(SC)ncnc21 (centres undefined)	none
COc1cc(C(=O)NCC(=O)NCCN2C(=O)S/C(=C\c3ccc4c(c3)OCO4)C2=O)cc(OC)c1OC	DT40 TDP1 CPT inconclusive
COc1ccc(C(C(=O)NC2CCCCC2)N(C(=O)Cc2c[nH]c3ccccc23)c2ccccc2C)cc1OC (centres undefined)	DT40 TDP1 CPT inconclusive, DT40 TDP1 no CPT 21µM, IL-1B inflam inh -61
COc1ccc2oc(=O)c(C(=O)NCc3ccco3)cc2c1	HT1080 IDH1KD tx inconclusive
C#CCOc1ccc2c(C)cc(=O)oc2c1	HT1080-NT tox inconclusive, DT40 TDP1 no CPT inconclusive
CCOC(=O)c1cccc(Nc2c3c(nc4ccccc24)CCC3)c1	DT40 TDP1 CPT inconclusive, DT40 TDP1 no CPT 13µM (no result: HT1080-NT tox, IL-1B inflam inh, HT1080 IDH1KD tx)
CCOC(=O)c1sc(Nc2cccc(Cl)c2)nc1C	DT40 TDP1 no CPT inconclusive, IL-1B inflam inh -87, HT1080 IDH1KD tx inconclusive
Cc1ccc(-n2cc(CN3CCN(Cc4nccn4C)CC3)c(-c3cccc(C)c3)n2)cc1	DT40 TDP1 CPT inconclusive, DT40 TDP1 no CPT inconclusive, IL-1B inflam inh -57, HT1080 IDH1KD tx inconclusive
Clc1nnc(NC2CCCCC2)c(Cl)c1Cl	DT40 TDP1 no CPT inconclusive
COc1ccc(-c2cnnn2-c2ccc(NC(=O)c3ccccc3OC)cc2)cc1	DT40 TDP1 CPT 21µM, DT40 TDP1 no CPT inconclusive (no result: HT1080-NT tox, IL-1B inflam inh, HT1080 IDH1KD tx)
Cc1ccc2[nH]c(CSc3nnc(NC(=O)c4ccccc4C)s3)cc(=O)c2c1	DT40 TDP1 CPT 7.3µM, DT40 TDP1 no CPT 5.8µM (no result: HT1080-NT tox, IL-1B inflam inh, HT1080 IDH1KD tx)
Cc1nnc(SCc2cc(=O)n3c(C)cccc3n2)s1	none (no result: HT1080-NT tox, IL-1B inflam inh, HT1080 IDH1KD tx)
O=C(c1cccc(S(=O)(=O)N2CCCC2)c1)N1CCN(S(=O)(=O)c2cccc(Cl)c2)CC1	DT40 TDP1 CPT inconclusive, DT40 TDP1 no CPT inconclusive
COc1cccc(-c2ccc3c(N)c(C(=O)c4ccc(Br)cc4)sc3n2)c1	DT40 TDP1 CPT 15µM, DT40 TDP1 no CPT 15µM (no result: HT1080-NT tox, IL-1B inflam inh, HT1080 IDH1KD tx)
CN1/C(=C/C(=O)CSc2ccccc2C(=O)O)C(C)(C)c2ccccc21	DT40 TDP1 CPT inconclusive, DT40 TDP1 no CPT 9.2µM
CC1(C(=O)NC2CCCC2)CCC(=O)N1CCc1c[nH]c2ccccc12 (centres undefined)	none
O=C(N/N=C/C1CC=CCC1)c1cc2ccccc2cc1O (centres undefined)	HT1080-NT tox inconclusive, HT1080 IDH1KD tx 18µM
CC(=O)Nc1ccc2sn(-c3ccccc3)c(=O)c2c1	DT40 TDP1 CPT 2.1µM, DT40 TDP1 no CPT 2.1µM, IL-1B inflam inh -102
CCCS(=O)(=O)Nc1ccc(Nc2c3ccccc3nc3ccccc23)c(OC)c1	DT40 TDP1 CPT 0.16µM, DT40 TDP1 no CPT 0.16µM, IL-1B inflam inh -94, HT1080 IDH1KD tx inconclusive
COc1cc(C(C#N)N2N=C(c3ccccc3)CC2c2ccccc2)ccc1O (centres undefined)	DT40 TDP1 CPT inconclusive
COC(=O)C1=CN(c2cccc(C)c2)C=C(C(=O)OC)C1c1cc(OC)c(O)c([N+](=O)[O-])c1	DT40 TDP1 CPT inconclusive, DT40 TDP1 no CPT inconclusive

Screening results as filed in PubChem.
